Results: article PMC7862700, “An all-to-all approach to the identification of sequence-specific readers for epigenetic DNA modifications on cytosine”

Tests used:
Assay in all cases: DAPPL (digital affinity profiling via proximity ligation, sequencing); 10 mM Tris-HCl pH 7.5, 50 mM NaCl, 1 mM DTT, 4% glycerol, room temperature, 30 min; GST-TFs on glutathione beads, 16-mer random dsDNA library, 0.1% formaldehyde crosslink after washing; high values mean tight binding
Conditions in all cases: protein: recombinant; tags: N-terminal GST; dsDNA, one strand shown
ERF = target: T1, ERF (Homo sapiens, UniProt P50548 1-548)
T1 sequence: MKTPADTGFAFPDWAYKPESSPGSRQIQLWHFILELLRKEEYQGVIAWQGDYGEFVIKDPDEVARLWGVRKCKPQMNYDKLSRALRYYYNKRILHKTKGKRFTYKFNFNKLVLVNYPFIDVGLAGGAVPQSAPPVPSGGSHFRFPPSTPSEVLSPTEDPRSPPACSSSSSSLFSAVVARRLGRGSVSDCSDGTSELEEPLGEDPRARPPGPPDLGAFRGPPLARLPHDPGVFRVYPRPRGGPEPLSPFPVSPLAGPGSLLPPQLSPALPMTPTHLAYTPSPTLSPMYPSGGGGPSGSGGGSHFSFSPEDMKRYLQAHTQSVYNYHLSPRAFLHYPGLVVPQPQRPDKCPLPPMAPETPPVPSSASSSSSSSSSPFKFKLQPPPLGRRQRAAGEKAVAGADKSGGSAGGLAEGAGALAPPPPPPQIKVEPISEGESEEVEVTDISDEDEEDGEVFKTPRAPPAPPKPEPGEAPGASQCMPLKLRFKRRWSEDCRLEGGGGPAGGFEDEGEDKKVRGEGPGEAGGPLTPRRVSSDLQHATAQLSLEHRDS
Procedure, shortened: (§1)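 Pools of DNA-barcoded human transcription factors, expressed in yeast as GST fusions on glutathione beads and combined with a tag-only sample, were incubated with 200 nmole of a 16-mer random double-stranded DNA library. Incubation took 30 min at room temperature in Tris/NaCl/DTT/glycerol buffer and was followed by washing, 0.1% formaldehyde crosslinking, proximity ligation (BsaI/T4 ligase, 1 h, 37 °C), PCR amplification and sequencing on an Illumina NextSeq500. Binding signal is the ratio of a hexamer's read frequency for a factor to its frequency for the tag-only sample.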

ETV3L = target: T2, ETV3L (Homo sapiens, UniProt Q6ZN32 1-361)
T2 sequence: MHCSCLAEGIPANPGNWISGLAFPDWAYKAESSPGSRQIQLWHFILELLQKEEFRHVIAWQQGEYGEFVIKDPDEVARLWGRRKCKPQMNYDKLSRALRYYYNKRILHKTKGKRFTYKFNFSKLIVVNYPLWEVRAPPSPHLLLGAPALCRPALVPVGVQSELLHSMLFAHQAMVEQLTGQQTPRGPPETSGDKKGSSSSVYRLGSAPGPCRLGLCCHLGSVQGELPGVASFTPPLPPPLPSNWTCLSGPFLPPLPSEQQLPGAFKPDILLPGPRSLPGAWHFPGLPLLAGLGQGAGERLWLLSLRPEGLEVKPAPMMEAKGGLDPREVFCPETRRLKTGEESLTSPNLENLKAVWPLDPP
Procedure, shortened: as §1

ETS2 = target: T3, ETS2 (Homo sapiens, UniProt P15036 1-469)
T3 sequence: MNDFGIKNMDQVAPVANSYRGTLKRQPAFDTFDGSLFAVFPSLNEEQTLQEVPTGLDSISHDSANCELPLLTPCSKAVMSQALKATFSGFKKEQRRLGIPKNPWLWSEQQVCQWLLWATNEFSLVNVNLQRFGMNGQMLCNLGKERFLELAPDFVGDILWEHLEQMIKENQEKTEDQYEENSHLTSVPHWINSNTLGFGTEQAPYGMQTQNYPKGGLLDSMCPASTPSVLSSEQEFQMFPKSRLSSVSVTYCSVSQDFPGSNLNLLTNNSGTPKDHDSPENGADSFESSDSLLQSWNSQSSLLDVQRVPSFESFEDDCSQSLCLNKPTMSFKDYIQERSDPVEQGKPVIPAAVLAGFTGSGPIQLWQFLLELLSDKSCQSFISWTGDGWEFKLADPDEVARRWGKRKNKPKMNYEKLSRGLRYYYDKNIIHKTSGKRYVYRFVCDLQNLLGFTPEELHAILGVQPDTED
Procedure, shortened: as §1

SPDEF = target: T4, SPDEF (Homo sapiens, UniProt O95238 1-335)
T4 sequence: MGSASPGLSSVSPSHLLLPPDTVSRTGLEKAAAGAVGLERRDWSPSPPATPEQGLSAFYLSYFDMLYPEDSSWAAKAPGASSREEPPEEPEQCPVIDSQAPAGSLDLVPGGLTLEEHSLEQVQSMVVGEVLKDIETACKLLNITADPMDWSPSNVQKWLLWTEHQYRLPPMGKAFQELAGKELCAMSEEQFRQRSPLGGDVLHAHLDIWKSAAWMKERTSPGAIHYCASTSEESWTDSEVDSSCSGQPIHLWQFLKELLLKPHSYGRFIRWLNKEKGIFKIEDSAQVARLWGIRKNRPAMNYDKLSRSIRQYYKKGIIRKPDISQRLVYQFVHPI
Procedure, shortened: as §1

ETV7 = target: T5, ETV7 (Homo sapiens, UniProt Q9Y603 1-341)
T5 sequence: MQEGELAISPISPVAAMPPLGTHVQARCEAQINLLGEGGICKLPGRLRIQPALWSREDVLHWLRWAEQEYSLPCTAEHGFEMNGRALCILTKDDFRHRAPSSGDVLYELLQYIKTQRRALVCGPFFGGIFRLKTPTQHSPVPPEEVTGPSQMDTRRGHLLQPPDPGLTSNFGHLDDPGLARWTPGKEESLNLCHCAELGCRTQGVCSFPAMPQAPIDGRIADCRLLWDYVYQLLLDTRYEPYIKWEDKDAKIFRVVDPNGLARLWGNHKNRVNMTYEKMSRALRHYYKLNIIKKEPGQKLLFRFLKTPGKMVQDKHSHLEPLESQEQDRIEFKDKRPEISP
Procedure, shortened: as §1

ELF5 = target: T6, ELF5 (Homo sapiens, UniProt Q9UKW6-2 1-255)
T6 sequence: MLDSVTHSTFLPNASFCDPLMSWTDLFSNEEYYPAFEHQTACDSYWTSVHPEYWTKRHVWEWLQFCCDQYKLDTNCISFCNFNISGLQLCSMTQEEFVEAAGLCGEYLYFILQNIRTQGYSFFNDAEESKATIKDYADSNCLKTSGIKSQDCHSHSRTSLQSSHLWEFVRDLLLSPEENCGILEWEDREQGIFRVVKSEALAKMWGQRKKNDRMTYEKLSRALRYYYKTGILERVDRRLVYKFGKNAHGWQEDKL
Procedure, shortened: as §1

ETV3 = target: T7, ETV3 (Homo sapiens, UniProt P41162-2 1-143)
T7 sequence: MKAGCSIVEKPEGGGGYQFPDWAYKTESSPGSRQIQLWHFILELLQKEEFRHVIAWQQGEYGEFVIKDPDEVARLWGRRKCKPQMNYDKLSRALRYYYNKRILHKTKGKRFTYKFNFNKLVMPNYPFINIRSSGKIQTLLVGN
Procedure, shortened: as §1

ETV6 = ETV6 (Homo sapiens, UniProt P41212 1-452)
Procedure, shortened: as §1

Sequence of ETV6 (P41212 whole entry): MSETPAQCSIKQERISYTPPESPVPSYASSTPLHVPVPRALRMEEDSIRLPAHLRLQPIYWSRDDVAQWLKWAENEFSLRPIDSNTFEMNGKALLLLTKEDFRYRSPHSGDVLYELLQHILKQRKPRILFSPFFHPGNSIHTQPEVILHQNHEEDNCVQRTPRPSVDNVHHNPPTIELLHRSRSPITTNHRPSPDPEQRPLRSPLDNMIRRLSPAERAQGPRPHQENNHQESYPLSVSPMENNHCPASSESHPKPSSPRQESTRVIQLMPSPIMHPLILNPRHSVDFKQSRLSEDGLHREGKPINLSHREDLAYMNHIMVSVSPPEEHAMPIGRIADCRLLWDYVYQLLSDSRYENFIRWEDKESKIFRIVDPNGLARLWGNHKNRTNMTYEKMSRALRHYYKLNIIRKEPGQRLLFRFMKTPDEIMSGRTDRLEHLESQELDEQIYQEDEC

Sequence | binding signal (ERF) | binding signal (ETV3L) | binding signal (ETS2) | binding signal (SPDEF) | binding signal (ETV7) | binding signal (ELF5) | binding signal (ETV3) | binding signal (ETV6)
TAGCCT | 1.28 fold enrichment (6-mer frequency, TF over GST control) | 1.31 fold enrichment (6-mer frequency, TF over GST control) | 1.25 fold enrichment (6-mer frequency, TF over GST control) | 1.07 fold enrichment (6-mer frequency, TF over GST control) | 1.2 fold enrichment (6-mer frequency, TF over GST control) | 1.17 fold enrichment (6-mer frequency, TF over GST control) | 1.32 fold enrichment (6-mer frequency, TF over GST control) | 1.04 fold enrichment (6-mer frequency, TF over GST control)
ACTGCT | 1.27 fold enrichment (6-mer frequency, TF over GST control) | 1.41 fold enrichment (6-mer frequency, TF over GST control) | 1.38 fold enrichment (6-mer frequency, TF over GST control) | 1.26 fold enrichment (6-mer frequency, TF over GST control) | 1.4 fold enrichment (6-mer frequency, TF over GST control) | 1.33 fold enrichment (6-mer frequency, TF over GST control) | 1.42 fold enrichment (6-mer frequency, TF over GST control) | 1.33 fold enrichment (6-mer frequency, TF over GST control)
CGCTTC | 2.11 fold enrichment (6-mer frequency, TF over GST control) | 2.03 fold enrichment (6-mer frequency, TF over GST control) | 2.07 fold enrichment (6-mer frequency, TF over GST control) | 2 fold enrichment (6-mer frequency, TF over GST control) | 1.9 fold enrichment (6-mer frequency, TF over GST control) | 2.14 fold enrichment (6-mer frequency, TF over GST control) | 2.09 fold enrichment (6-mer frequency, TF over GST control) | 2.35 fold enrichment (6-mer frequency, TF over GST control)
CCTTTA | 1.34 fold enrichment (6-mer frequency, TF over GST control) | 1.38 fold enrichment (6-mer frequency, TF over GST control) | 1.32 fold enrichment (6-mer frequency, TF over GST control) | 1.38 fold enrichment (6-mer frequency, TF over GST control) | 1.23 fold enrichment (6-mer frequency, TF over GST control) | 1.41 fold enrichment (6-mer frequency, TF over GST control) | 1.33 fold enrichment (6-mer frequency, TF over GST control) | 1.41 fold enrichment (6-mer frequency, TF over GST control)
ACTCTC | 1.42 fold enrichment (6-mer frequency, TF over GST control) | 1.49 fold enrichment (6-mer frequency, TF over GST control) | 1.48 fold enrichment (6-mer frequency, TF over GST control) | 1.45 fold enrichment (6-mer frequency, TF over GST control) | 1.27 fold enrichment (6-mer frequency, TF over GST control) | 1.37 fold enrichment (6-mer frequency, TF over GST control) | 1.5 fold enrichment (6-mer frequency, TF over GST control) | 1.33 fold enrichment (6-mer frequency, TF over GST control)
TACCTT | 1.51 fold enrichment (6-mer frequency, TF over GST control) | 1.34 fold enrichment (6-mer frequency, TF over GST control) | 1.44 fold enrichment (6-mer frequency, TF over GST control) | 1.39 fold enrichment (6-mer frequency, TF over GST control) | 1.37 fold enrichment (6-mer frequency, TF over GST control) | 1.49 fold enrichment (6-mer frequency, TF over GST control) | 1.29 fold enrichment (6-mer frequency, TF over GST control) | 1.5 fold enrichment (6-mer frequency, TF over GST control)
TGGTTT | 1.53 fold enrichment (6-mer frequency, TF over GST control) | 1.51 fold enrichment (6-mer frequency, TF over GST control) | 1.54 fold enrichment (6-mer frequency, TF over GST control) | 1.49 fold enrichment (6-mer frequency, TF over GST control) | 1.44 fold enrichment (6-mer frequency, TF over GST control) | 1.54 fold enrichment (6-mer frequency, TF over GST control) | 1.52 fold enrichment (6-mer frequency, TF over GST control) | 1.67 fold enrichment (6-mer frequency, TF over GST control)
CTTCCC | 1.94 fold enrichment (6-mer frequency, TF over GST control) | 2.18 fold enrichment (6-mer frequency, TF over GST control) | 2.32 fold enrichment (6-mer frequency, TF over GST control) | 2.14 fold enrichment (6-mer frequency, TF over GST control) | 1.95 fold enrichment (6-mer frequency, TF over GST control) | 3.61 fold enrichment (6-mer frequency, TF over GST control) | 2.3 fold enrichment (6-mer frequency, TF over GST control) | 2.54 fold enrichment (6-mer frequency, TF over GST control)
CCCGAT | 1.22 fold enrichment (6-mer frequency, TF over GST control) | 1.14 fold enrichment (6-mer frequency, TF over GST control) | 1.23 fold enrichment (6-mer frequency, TF over GST control) | 1.11 fold enrichment (6-mer frequency, TF over GST control) | 1.24 fold enrichment (6-mer frequency, TF over GST control) | 1.24 fold enrichment (6-mer frequency, TF over GST control) | 1.21 fold enrichment (6-mer frequency, TF over GST control) | 1.06 fold enrichment (6-mer frequency, TF over GST control)
TAAAAC | 1.22 fold enrichment (6-mer frequency, TF over GST control) | 1.2 fold enrichment (6-mer frequency, TF over GST control) | 1.15 fold enrichment (6-mer frequency, TF over GST control) | 1.18 fold enrichment (6-mer frequency, TF over GST control) | 1.27 fold enrichment (6-mer frequency, TF over GST control) | 1.12 fold enrichment (6-mer frequency, TF over GST control) | 1.24 fold enrichment (6-mer frequency, TF over GST control) | 1.16 fold enrichment (6-mer frequency, TF over GST control)
TCCGCC | 1.48 fold enrichment (6-mer frequency, TF over GST control) | 1.59 fold enrichment (6-mer frequency, TF over GST control) | 1.54 fold enrichment (6-mer frequency, TF over GST control) | 1.83 fold enrichment (6-mer frequency, TF over GST control) | 1.49 fold enrichment (6-mer frequency, TF over GST control) | 2.2 fold enrichment (6-mer frequency, TF over GST control) | 1.75 fold enrichment (6-mer frequency, TF over GST control) | 1.63 fold enrichment (6-mer frequency, TF over GST control)
TGGACT | 1.25 fold enrichment (6-mer frequency, TF over GST control) | 1.22 fold enrichment (6-mer frequency, TF over GST control) | 1.27 fold enrichment (6-mer frequency, TF over GST control) | 1.2 fold enrichment (6-mer frequency, TF over GST control) | 1.19 fold enrichment (6-mer frequency, TF over GST control) | 1.22 fold enrichment (6-mer frequency, TF over GST control) | 1.25 fold enrichment (6-mer frequency, TF over GST control) | 1.28 fold enrichment (6-mer frequency, TF over GST control)
TACGCT | 1.4 fold enrichment (6-mer frequency, TF over GST control) | 1.27 fold enrichment (6-mer frequency, TF over GST control) | 1.22 fold enrichment (6-mer frequency, TF over GST control) | 1.32 fold enrichment (6-mer frequency, TF over GST control) | 1.31 fold enrichment (6-mer frequency, TF over GST control) | 1.24 fold enrichment (6-mer frequency, TF over GST control) | 1.42 fold enrichment (6-mer frequency, TF over GST control) | 1.28 fold enrichment (6-mer frequency, TF over GST control)
CTTCTC | 1.33 fold enrichment (6-mer frequency, TF over GST control) | 1.39 fold enrichment (6-mer frequency, TF over GST control) | 1.32 fold enrichment (6-mer frequency, TF over GST control) | 1.33 fold enrichment (6-mer frequency, TF over GST control) | 1.32 fold enrichment (6-mer frequency, TF over GST control) | 1.52 fold enrichment (6-mer frequency, TF over GST control) | 1.31 fold enrichment (6-mer frequency, TF over GST control) | 1.37 fold enrichment (6-mer frequency, TF over GST control)
CTTATA | 1.29 fold enrichment (6-mer frequency, TF over GST control) | 1.35 fold enrichment (6-mer frequency, TF over GST control) | 1.41 fold enrichment (6-mer frequency, TF over GST control) | 1.51 fold enrichment (6-mer frequency, TF over GST control) | 1.39 fold enrichment (6-mer frequency, TF over GST control) | 1.48 fold enrichment (6-mer frequency, TF over GST control) | 1.28 fold enrichment (6-mer frequency, TF over GST control) | 1.33 fold enrichment (6-mer frequency, TF over GST control)
